Hit rate of the full screen: of about 370,000 compounds, about 2,100 (0.57%) were called active.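 Rule for the calls: active = inhibition above mean plus 3 SD of compounds lying within the high and low control bounds (cut at about 19% in these data); inactive = the rest.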 The entries come from a sample that favours actives as a whole.
biological target: Group 3 secretory phospholipase A2 (Homo sapiens) (UniProt Q9NZ20); assay: HGIII-sPLA2 enzyme inhibition – biochemical, QFRET, BODIPY PC-A2 liposome substrate, primary screen (AID 743126); settings: QFRET BODIPY PC-A2 liposome hydrolysis, fluorescence; at 12.2 µM; stronger effect = higher value;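 note: 0% = median of test compound wells and 100% = no enzyme DMSO wells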
Sequence (Q9NZ20 whole entry, looked up): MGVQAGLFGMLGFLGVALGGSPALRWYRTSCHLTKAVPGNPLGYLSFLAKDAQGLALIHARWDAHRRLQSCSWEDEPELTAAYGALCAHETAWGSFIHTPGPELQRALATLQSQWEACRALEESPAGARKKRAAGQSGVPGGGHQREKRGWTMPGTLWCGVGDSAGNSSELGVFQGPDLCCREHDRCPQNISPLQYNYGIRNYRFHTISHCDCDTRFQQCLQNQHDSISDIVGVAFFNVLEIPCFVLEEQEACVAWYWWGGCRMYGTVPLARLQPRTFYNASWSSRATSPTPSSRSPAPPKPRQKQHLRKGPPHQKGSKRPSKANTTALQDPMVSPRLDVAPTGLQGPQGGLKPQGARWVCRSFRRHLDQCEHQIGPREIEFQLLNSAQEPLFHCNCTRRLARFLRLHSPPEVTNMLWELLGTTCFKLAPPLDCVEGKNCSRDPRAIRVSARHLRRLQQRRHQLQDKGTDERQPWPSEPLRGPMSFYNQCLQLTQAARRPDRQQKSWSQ

inhibition, active:
COc1ccc(-c2ccc(Nc3ccc(S(=O)(=O)N4CCCC4)cc3)nn2)cc1OC 27.2%
C/C(=N/NC(=O)c1cc(Cl)ccc1O)C12CC3CC(CC(C3)C1)C2 22.8%
CC(C(=O)Nc1ccccc1-c1ccccc1)N1CCOCC1 (configuration not stated) 19.6%
CCOC12CC(C)(C)CC(C)(CC3=C1C(=O)CC(C)(C)C3)C2 (configuration not stated) 24.1%
CCOc1ccc2[nH]c(=S)sc2c1 23.5%
CCCCn1c(=S)[nH]c2ccccc2c1=O 25.3%
C=CCNc1scc(-c2ccccc2)[n+]1CC=C 20.2%
O=C(CSc1nc2ccccc2n1Cc1ccccc1)NNC(=S)Nc1ccccc1 34.3%
O=C(NNC(=S)NC1CC2CCC1C2)c1ccc(Cl)cc1 (configuration not stated) 19.4%
Cc1sc2nc(SCC(=O)c3ccc(O)c(O)c3)n(Cc3ccco3)c(=O)c2c1C 23.9%
COc1cc(/C=N/n2c(C)n[nH]c2=S)ccc1OCc1ccccc1 20.9%
CCCCCCCCCCOC(=O)C[N+](C)(C)CC1CCCCC1O (configuration not stated) 19.3%
COc1ccc(C(N)c2csc(NC(=O)Nc3cccc(C(F)(F)F)c3)n2)cc1 (configuration not stated) 27.4%
O=C(COc1ccc(S(=O)(=O)NCc2ccccc2)cc1)N1CCOCC1 20.9%
Cc1ccc(-c2csc(NNC(=O)c3ccccc3)n2)cc1 41.2%
CC(C)(C)c1cc2cccnc2n1Cc1cccc(F)c1 20.9%
C/C(=N\Nc1ccc(Cl)nn1)c1ccccc1O 23.4%
CN(CC(=O)Nc1ccc(N2CCOCC2)cc1)CC(=O)Nc1ccccc1[N+](=O)[O-] 20.6%
O=C(Nc1cccc(F)c1)c1cc(-c2ccco2)nc2ccccc12 23.6%
Cc1ccc(C2Nc3ccccc3C(=O)N2CCN2CCNC2=O)cc1 (configuration not stated) 19.3%
Cc1ccccc1NC(=O)C1CCN(c2ncccn2)CC1 19.5%
CCCCOc1ccc(CSC(=N)N)cc1[N+](=O)[O-] 34.6%

inhibition, inactive:
N#CC1(Nc2ccc3c4c(cccc24)CC3)CCCCC1 -35.6%
O=C(N/N=C1\CCSC1)c1cc(Cl)ccc1O 13.2%
CCOC(=O)C1CCN(C(=O)C(C)(C)NC(=O)Nc2ccc(F)c(F)c2)CC1 1.05%
COc1cccc2c1OCC1COc3c(c(=O)n(C)c(=O)n3C)C21 (configuration not stated) 8%
O=C(CSc1nnc(SCc2ccc(Cl)cc2)s1)N/N=C/c1ccccc1Cl -4.99%
O=C(c1cn(-c2ccccc2)nc1-c1cccnc1)N1CCN(S(=O)(=O)c2ccccc2F)CC1 -9.4%
NS(=O)(=O)c1ccc(CNC(=S)NC(=O)c2ccco2)cc1 -1.55%
Cc1ccc(-n2c(COc3ccccc3)nnc2SCC(=O)Nc2ccc3c(c2)OCCO3)cc1 -18.3%
COC(=O)[C@]12C[C@H](CC(=O)NCc3cccc4ccccc34)C(=O)N(CCc3ccc(OC)c(OC)c3)C1=C[C@H](C1CCCC1)O[C@@H]2C -20.3%
CCOC(=O)C(C)n1cnc2c(nnn2-c2ccc(F)cc2)c1=O (configuration not stated) 10.8%
CCCC1CCC2(CCCN2CCOC(=O)NCc2ccccc2)CC1 (configuration not stated) 0.68%
CCN(CC)C(=O)CC[C@H]1CC[C@]2(CCCN(Cc3ccc(Cl)cc3)C2)O1 6.37%
Cc1c(Cl)cccc1NC(=S)NCC(O)c1ccccc1 (configuration not stated) 8.54%
CC1CCN(C(=S)NC2CC3CCC2C3)CC1 (configuration not stated) 14.4%
CCC(NC(=O)C1C2C=CC3(CN(Cc4ccccc4)C(=O)C13)O2)c1ccccc1 (configuration not stated) -3.46%
Cc1cc(NS(=O)(=O)c2ccc(NC(=O)CSc3nnc(SCc4ccc(F)cc4)s3)cc2)nc(C)n1 -29.3%
Cc1nnc(SCCCn2c(N3CCCCC3)nc3c2c(=O)[nH]c(=O)n3C)s1 -3.33%
CC(=O)Nc1nc2ncccn2c1-c1ccc(C(F)(F)F)cc1 11.9%
CCOc1ccc(N2CC(C(=O)NCc3ccccn3)CC2=O)cc1 (configuration not stated) 0.93%
COc1ccccc1NC(=O)COC(=O)COc1ccccc1F -4.78%
CC(C)c1ccc(NC(=S)NC2CC3C=CC2C3)cc1 (configuration not stated) 0.31%
NC(=O)C1(C(N)=O)OC1c1ccc(Cl)cc1Cl (configuration not stated) -4.76%
CC(C)(C)c1ccc(C(=O)Nc2cc(Cl)c(Br)cc2C(=O)O)cc1 -12.9%
O=C(CN1CCCc2ccccc21)NCc1ccc(F)cc1 7.05%
FC(F)(F)c1cccc(NC(=S)OC2CCC23CCC(c2ccccc2)CC3)c1 (configuration not stated) -7.1%
CCOC(=O)C1(Cc2ccccc2)CCN(Cc2cn(C(C)=O)c3ccccc23)CC1 -23.2%
CCN(CC(=O)NCCc1ccccc1)S(=O)(=O)c1ccccc1 0.93%
COc1ccc(CN2C/C(=C/c3ccccc3)N3C(=O)C[C@@H](c4ccccc4)N=C23)c(OC)c1 -11.6%
CCOC(=O)C1=C(C)NC2=C(C(=O)CC(C)(C)C2)C1c1ccc2c(c1)OCO2 (configuration not stated) 14.4%
CCOC(=O)[C@]12CCCC3=C1N(CCC3)C(=O)[C@@H](CC(=O)NCc1cccs1)C2 -0.88%
CCCCOCCCNC(=O)C[C@H]1C[C@@]2(C(=O)OC)C(=C[C@H](COCc3ccccc3)O[C@@H]2C)N(Cc2cccc3ccccc23)C1=O -20.5%
CC(=O)c1ccc(Nc2nc(C(N)c3ccccc3Cl)cs2)cc1 (configuration not stated) -4.25%
Cc1ccc(Nc2ccccc2N)cc1 -1.96%
COC(=O)[C@H](C(C)C)N1CCc2nnn(Cc3ccc(C)cc3)c2-c2ccccc2S1(=O)=O -9.33%
O=C(CSc1nnc(COc2ccccc2)n1-c1ccc(Cl)cc1)Nc1ccc2c(c1)OCO2 -14.5%
Cc1ccc(C)c(S(=O)(=O)Nc2cc(C)on2)c1 6.47%
O=C(NNC(=S)NCCCN1CCOCC1)c1ccncc1 -1.42%
Cn1c2c(c(=O)n(C)c1=O)[C@@H]1c3c(ccc4ccccc34)OC[C@@H]1CO2 1.04%
CCN(CC)S(=O)(=O)c1cc(C(=O)Nc2ccccn2)ccc1C -0.99%
O=C(Nc1cc(F)cc(F)c1)OC1CCC12CCC(c1ccccc1)CC2 (configuration not stated) -7.77%
CC(C)(C)c1ccc(CSc2nnc(-c3cccs3)o2)cc1 -0.56%
COc1cccc(N(C)C(=O)[C@@H](C)[C@@H](O)c2ccc3ccccc3c2)c1 -10.3%
COc1ccccc1CCNC(=O)C1CCN(c2nc(C)cc(C)n2)CC1 -0.08%
O=C1CC[C@@]23CCCN2C(=O)CCC[C@H]3[C@H]1Cc1ccccc1 3.91%
CCCc1cc(-c2n[nH]c(=S)n2Cc2ccccc2)cs1 2.87%
COc1cc2c(cc1OC)C(c1ccccc1Br)NC(=O)C2 (configuration not stated) 13.2%
COc1ccc(C(=O)OCCN2CCN(C3CN(Cc4cn(Cc5ccccc5F)nn4)S(=O)(=O)C3)CC2)cc1OC (configuration not stated) -1.33%
Cc1ccc(-c2nc(C3CCCN(S(=O)(=O)c4ccc(Br)s4)C3)no2)cc1 (configuration not stated) 7.46%
CCOc1ccc(-n2c(SCC(=O)Nc3cc(C)c(NC(=O)c4ccccc4)cc3OC)nnc2-c2cccc(Cl)c2)cc1 2%
COc1ccnc2c1c(=O)n(Cc1cccc(F)c1)c(=O)n2C 0.58%
CC1=CC(C)(C)NC(=S)N1NC(=O)c1ccccc1Cl 4.76%
C[C@@H](NC(=O)c1ccccc1OCC(=O)Nc1ccc(I)cc1)C(=O)N(C)Cc1ccccc1 -8.83%
CCOC(=O)C(=O)N(Cc1ccccc1)c1ccccc1C(=O)Nc1cc(OC)ccc1OC -2.65%
COc1ccc(N2CCN(CCNS(=O)(=O)c3ccc(Cl)s3)CC2)cc1 0.02%
Cc1cc(=O)[nH]c(SCC(=O)Nc2ccc(F)cc2F)n1 -0.22%
COC(=O)[C@]12C[C@H](CC(=O)NCc3ccccc3)C(=O)N(CCc3ccc(OC)c(OC)c3)C1=C[C@H](C(C)(C)C)O[C@@H]2C -21.4%
O=C1Nc2ccccc2OC1CC(=O)N1CCCCCCC1 (configuration not stated) 1.64%
CCn1c(-c2ccncc2)n[nH]c1=S 3.35%
COc1cc(NC(=O)C2CCCN(S(=O)(=O)c3ccc(C(C)(C)C)cc3)C2)cc(OC)c1 (configuration not stated) 2.94%
CS(=O)(=O)c1sc(C(=O)NC(=S)Nc2ccc(OC(F)(F)F)cc2)c2c1C=CCC2 9.81%
COc1ccc(CCNC(=O)CCC(=O)NC2CCCCC2)cc1OC 3.45%
Cc1cc(C(=O)Nc2ccc(C)c(S(=O)(=O)N3CCOCC3)c2)c2ccccc2n1 -16.7%
Cc1ccc(C(=O)Nc2nc(N)n(-c3ccccc3)n2)cc1 12.6%
Cc1cc(=O)[nH]c(SCC(=O)Nc2ccc(Cl)cc2C)n1 1.76%
c1coc(CCNc2ncnc3ccc(-c4ccc5c(c4)OCO5)cc23)c1 -19.4%
c1csc(-c2nnc(SCc3nc4ccccc4[nH]3)o2)c1 -4.46%
O=C1CC[C@@H](COc2ccc3[nH]cc(-c4ccccc4)c3c2-c2ccccc2)N1 -47.7%
O=C(NCc1ccc(Cl)cc1)C1CCCN(c2nc3ccccc3o2)C1 (configuration not stated) 0.81%
CCC(C)[C@@H](C(=O)OC)N(CCc1cn(Cc2ccccc2)nn1)S(=O)(=O)c1ccccc1Br (some centres not stated) -21.7%
COC(=O)c1cccnc1NC(=S)NC(C)C 11.5%
COC(=O)[C@]1(C#N)CC(=O)N(CC2CCCCC2)[C@@H]1c1ccccc1 4.27%
O=C(CSc1nnc(-c2cccs2)n1Cc1ccco1)c1ccc2c(c1)OCO2 -35.9%
Cc1cc(C(=O)NN=C/C=C/c2ccco2)n[nH]1 13%
O=[N+]([O-])c1cc(Cl)cc(/C=N/NC(=S)Nc2cc(S(=O)(=O)N3CCOCC3)ccc2Cl)c1O 16.3%
COC(=O)C[C@@H]1CC[C@H]2[C@@H](COc3ccc(NS(=O)(=O)CC(F)(F)F)cc3C(=O)N2C)O1 6.09%
CCCNC(=O)Nc1ccc2c(c1)C(=O)N(C)[C@H]1CC[C@H](CC(=O)NCC3CCCCC3)O[C@@H]1CO2 -24.2%
S=C(Nc1ccc(Br)cc1Cl)NC1CCN(Cc2ccccc2)CC1 0.32%
CCOC(=O)NC(=O)C(=CNc1cccc(OC)c1)C(=O)NC(=O)OCC 5.9%
CCN(C(=O)[C@@H](C1CC1)[C@@H](O)c1ccc2ccccc2c1)c1ccccc1 4.03%
Cc1cc(C)n2ncc(C(=O)Nc3ccc4c(c3)OCCO4)c2n1 0.96%
Cc1nn(C)c(C(=O)NNC(=S)NC2CCCCC2)c1Cl 4.69%
CCCC[C@H]1C2CC(OC(=O)NCc3ccccc3)C(C2)[C@H]2CCCCN21 (some centres not stated) 9.24%
COc1ccc(-n2c(COc3ccc(C)cc3)nnc2SCC(=O)Nc2ccc(Oc3ccccc3)cc2)cc1 -8.43%
CC(C(=O)Nc1ccc(F)c(F)c1F)N1CCCCCC1 (configuration not stated) 7.49%
O=C(CCCCCN1C(=O)C2C3C=CC(C3)C2C1=O)Nc1ccccn1 (configuration not stated) -2.55%
